# Data taken from PMC4336329 (PLoS ONE, 2015).
# Out of some 310,000 compounds screened, about 14,000 (4.5%) showed an effect of 50% or more. The effect is printed as a negative number. This excerpt belongs to a sample that is enriched for strong results.
# Target: human ether-à-go-go-related gene (hERG) potassium channel (human, UniProt Q12809)
# Assay: primary screen, population patch clamp on CHO cells stably expressing hERG; higher = less effect of the substance
# 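Further: peak tail current of the secondary pulse compared with the same well before compound.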
# Chain of human ether-à-go-go-related gene (hERG) potassium channel (Q12809 whole entry, looked up): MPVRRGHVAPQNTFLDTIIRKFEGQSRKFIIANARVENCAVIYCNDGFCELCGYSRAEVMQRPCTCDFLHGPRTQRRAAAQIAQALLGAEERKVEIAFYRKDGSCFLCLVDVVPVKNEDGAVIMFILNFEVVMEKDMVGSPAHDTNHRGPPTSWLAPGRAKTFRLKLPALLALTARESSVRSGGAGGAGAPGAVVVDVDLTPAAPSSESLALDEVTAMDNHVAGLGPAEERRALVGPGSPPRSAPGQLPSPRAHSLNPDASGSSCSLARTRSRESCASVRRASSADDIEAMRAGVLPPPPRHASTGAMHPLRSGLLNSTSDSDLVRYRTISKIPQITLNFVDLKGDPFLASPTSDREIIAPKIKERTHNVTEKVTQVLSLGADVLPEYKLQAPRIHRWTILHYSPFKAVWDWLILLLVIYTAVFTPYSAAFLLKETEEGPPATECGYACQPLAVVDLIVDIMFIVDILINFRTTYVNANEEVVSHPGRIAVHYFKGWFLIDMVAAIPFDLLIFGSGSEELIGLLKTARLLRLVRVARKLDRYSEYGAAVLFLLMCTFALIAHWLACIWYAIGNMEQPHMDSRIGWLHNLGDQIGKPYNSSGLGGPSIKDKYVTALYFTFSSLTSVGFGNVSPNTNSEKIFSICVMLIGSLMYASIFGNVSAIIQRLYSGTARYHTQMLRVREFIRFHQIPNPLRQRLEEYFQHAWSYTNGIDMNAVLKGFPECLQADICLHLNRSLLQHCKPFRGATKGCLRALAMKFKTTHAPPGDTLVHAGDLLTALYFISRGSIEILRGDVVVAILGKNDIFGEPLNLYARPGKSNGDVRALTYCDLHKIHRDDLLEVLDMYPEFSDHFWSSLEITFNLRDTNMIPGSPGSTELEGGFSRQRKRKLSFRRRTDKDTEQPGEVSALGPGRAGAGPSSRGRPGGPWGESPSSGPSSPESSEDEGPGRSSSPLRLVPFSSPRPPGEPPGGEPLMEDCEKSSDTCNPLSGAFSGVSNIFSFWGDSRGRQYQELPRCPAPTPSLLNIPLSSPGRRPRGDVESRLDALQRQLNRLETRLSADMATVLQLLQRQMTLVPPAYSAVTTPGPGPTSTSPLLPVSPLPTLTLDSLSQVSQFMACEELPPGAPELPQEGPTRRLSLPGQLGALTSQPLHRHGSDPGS
row,Structure (SMILES),"hERG current change (%, negative = inhibition) at 10uM [%]"
1,CCCN1Cc2cccc(C(=O)N3CCN(c4cc(Cl)ccc4C)CC3)c2C1=O,-52.5
2,CN1CCC(N(CCc2ccccc2)C(=O)CCC(=O)O)CC1,-1.87
3,CCN(CC)S(=O)(=O)c1cccc(C(=O)N/N=C/c2ccc(O)c(O)c2O)c1,11.4
4,Cc1ccc(NC(=O)c2ccc3nccnc3c2)c(C)c1,-2.58
5,CC(C)c1ccc(C2N3CC4([N+](=O)[O-])CN2CC([N+](=O)[O-])(C3)C4(C)C)cc1 (centres unmarked),28.4
6,CCC(C)(C(=O)Nc1c(C)cccc1C)N(C)C(=O)c1ccc2ccccc2n1 (centres unmarked),8.52
7,COc1ccccc1C(=O)NC(=O)COC(=O)C1CC1C (centres unmarked),-3.4
8,C=C(C)COc1ccc2c(C)c(CC(=O)N3C[C@H]4C[C@@H](C3)c3cccc(=O)n3C4)c(=O)oc2c1C,-49.2
9,CCOc1ccccc1N1CCN(CC(O)COCc2cccs2)CC1 (centres unmarked),-32.1
10,O=C(Nc1nnc(-c2ccc(Cl)cc2)o1)c1ccc(N2C(=O)CCC2=O)cc1,12.9
11,CCOC(=O)C1(CCOC)CCN(Cc2ccc3nonc3c2)CC1,-10.5
12,CCN1CCN(c2ccc(N3CCN(S(=O)(=O)c4cc([N+](=O)[O-])ccc4C)CC3)nn2)CC1,-54.4
13,Cc1ccc(S(=O)(=O)N(C)Cc2nc(-c3ccc(Br)cc3)no2)cc1,4.12
14,CCOC(=O)c1c(O)c2ccccc2oc1=O,-18.7
15,COc1ccc(CCn2c(C(C)C)nc3c(c(=O)c4ccccc4n3C)c2=O)cc1,-30
16,O=C(CCc1ccc(S(=O)(=O)N2CCOCC2)cc1)N1CCc2ccccc2C1,-14.5
17,Cc1ccc(Cl)cc1NC(=S)N(CCCN1CCOCC1)Cc1ccccn1,-34.3
18,COc1ccc(CCNCc2c(-c3ccccc3)n(C)c3ccccc23)cc1.O=C(O)C(=O)O,-52.3
19,CCOc1ccccc1NS(=O)(=O)c1csc(C(N)=O)c1,11.7
20,Cc1ccc(S(=O)(=O)NN2C(=O)/C(=C/c3ccc(C(=O)O)cc3)SC2=S)cc1,19.9
21,CCOC(=O)c1cc(-c2ccc(OC(F)F)cc2)nc2nc(SC)[nH]c(=O)c12,-42.7

row,Structure (SMILES),"hERG current change (%, negative = inhibition) at 10uM [%]"
1,CCCCN(CC)CCCNC(=O)c1cc2c(-c3ccc(OC)c(OC)c3)nn(C)c2s1,-7.25
2,COc1ccc(OC(=O)c2cn(C)nc2C(F)(F)F)cc1,-1.05
3,CC1CCN(CCCCOc2cccc(Br)c2)CC1.O=C(O)C(=O)O,-69
4,O=C(c1cccc([N+](=O)[O-])c1)N1CCN(c2cccc(Cl)c2)CC1,-57.4
5,CC(=O)N1CCN(c2ccccc2NC(=O)c2ccc(-c3cccc([N+](=O)[O-])c3)o2)CC1,-75.4
6,CCNc1nc(N2CCOCC2)nc(N(c2ccccc2)c2ccccc2)n1,-12.9
7,OCCC1CN(Cc2ccc(F)cc2)CCN1CCCc1ccccc1 (centres unmarked),-68.2
8,Cc1cc(NC(=O)c2cc(CC(C)C)on2)n(-c2ccccc2)n1,9.57
9,CCOC(=O)Cc1nn(C(C)C)c(=O)c2ccccc12,26.6
10,Cc1cc(N2CCN(C)CC2)nc2ccc(NC(=O)CCC3CCCC3)cc12,-74.6
11,Cc1nn(-c2ccccc2)c(C)c1NC(=O)COC(=O)c1cccc(OC(F)F)c1,-38.1
12,CN1CCc2c(C#N)c(N3CCOCC3)nc(NCC3CCCO3)c2C1 (centres unmarked),11.5
13,CC(CC(=O)Nc1ccc(S(=O)(=O)N2CCOCC2)cc1)c1ccccc1 (centres unmarked),-4.25
14,CC1CCCN(Cc2nc3c(c(=O)n(C)c(=O)n3C)n2Cc2c(F)cccc2Cl)C1 (centres unmarked),-1.45
15,CC(=O)c1cccc(OCC(O)CNCCc2ccc(Cl)cc2)c1 (centres unmarked),-49
16,CC(C)C(=O)Nc1ccc(S(=O)(=O)N2CCC(c3nc4ccccc4[nH]3)CC2)cc1,-42.7
17,COc1ccc(N=C2SC(C(=O)N3CCN(c4ccccc4)CC3)CC(=O)N2C)cc1 (centres unmarked),-13
18,Cc1ccc(C(=O)N/C(=C/C=C/c2ccccc2)C(=O)NCc2ccco2)cc1,-28.9
19,CC(=O)OC1c2c(ccc3ccc(=O)oc23)OC(C)(C)C1OC(=O)CC(C)C (centres unmarked),-30.4
20,COc1ccc(OCC(=O)N2CCN(C(=O)c3ccccc3)CC2)cc1,-12.6
21,CCN1CCN(Cc2cc(=O)oc3cc4c(cc23)CCC4)CC1,-29.7

row,Structure (SMILES),"hERG current change (%, negative = inhibition) at 10uM [%]"
1,CN(C)C(=O)c1cc2cc([N+](=O)[O-])ccc2s1,-38.9
2,Fc1ccc(-c2nc3c(-c4ccccc4)cnn3cc2CCN2CCOCC2)cc1,-15.2
3,CCN(CC(=O)NCc1ccc(Cl)cc1)C(=O)NCc1ccc(Cl)cc1,-48.4
4,COc1ccc(-c2cc(=O)n(-c3nc4ccccc4[nH]3)[nH]2)cc1,-53.1
5,Cc1ccc(CNC(=O)CSc2nc3ccccc3c(=O)n2CCCO)cc1,-73
6,O=C(Nc1ccc(F)cc1)c1ccc(S(=O)(=O)N2CCOCC2)o1,-13.1
7,CCn1c(CC(=O)Nc2ccccc2F)nnc1SCC(=O)N1CCN(c2ccccc2)CC1,1.15
8,CCCc1cc(-n2ccnc2)n2c(nc3ccccc32)c1C#N,-29.7
9,COc1ccc2c(c1)C(NS(=O)(=O)OCC(Cl)(Cl)Cl)CCC2 (centres unmarked),-0.647
10,COc1ccccc1/C=N/NC(=O)CC(=O)NCCc1ccccc1,12.1
11,O=C(NCC1CCCCC1)c1ccc([N+](=O)[O-])cc1,-16
12,Cc1c(C(=O)Nc2ccccc2C(=O)N2CCCC2)cccc1[N+](=O)[O-],9.76
13,CCCOc1ccc(CC(CC(=O)O)(C(=O)O)C(=O)O)cc1,13.5
14,COc1ccc(C(=O)N2CCN(S(=O)(=O)c3ccc(F)cc3)CC2)cc1OC,10.9
15,COc1ccc(C)cc1N(CC(=O)N1CCOCC1)S(C)(=O)=O,21.2
16,Cc1cc(CNC(=O)CC2C(=O)NCCN2Cc2ccccc2C(F)(F)F)nn1C (centres unmarked),9.04
17,COc1cc(C)c(CN2CC=C(c3ccc(F)cc3)CC2)cc1C,-37.2
18,CCOC(=O)CCSCC(=O)Nc1cc(C)on1,-3.91
19,CC(=O)c1ccc(OCCNS(=O)(=O)c2ccc(-n3cnnn3)cc2)cc1,-55.3
20,CCCCCCCCS(=O)C1CCS(=O)(=O)C1 (centres unmarked),4.04
21,CCN1CCN(C(CNS(=O)(=O)c2ccc(Cl)cc2)c2ccccc2)CC1 (centres unmarked),-69.5

row,Structure (SMILES),"hERG current change (%, negative = inhibition) at 10uM [%]"
1,Cc1cccc(N2CCN(c3ccc(C(N)=O)cc3[N+](=O)[O-])CC2)c1C,21.7
2,CN1CCN(Cc2nc3ccccc3c(=O)n2CC#N)CC1,-2.87
3,Cc1ccc(C(CC(=O)NCCCN(C)C)c2ccc(OC(C)C)cc2)cc1 (centres unmarked),-42.9
4,O=C(c1cccs1)N1CCN(c2ncc(C(F)(F)F)cc2Cl)CC1,-65
5,COc1ccc(C)cc1NC(=S)N1CC(C)OC(C)C1 (centres unmarked),-11.5
6,COC(CNC(=O)[C@H](CSCc1ccccc1)N1Cc2ccccc2C1=O)OC,-3.49
7,CC(=O)N1c2ccccc2NC2=C(C(=O)CCC2)C1c1cccnc1 (centres unmarked),4.51
8,CC(=O)Nc1ccc(OCC(O)CN2CCCCC2C)cc1.Cl (centres unmarked),3.85
9,O=C(c1ccc(OC2CCN(Cc3ccc(C(F)(F)F)cc3)CC2)cc1)N1CCCCC1,-57.2
10,CCC(Oc1ccccc1)C(=O)Nc1ccc(C)c(S(=O)(=O)N2CCOCC2)c1 (centres unmarked),-18
11,CC1CC(C)CN(CCCn2c(=S)[nH]c3ccccc3c2=O)C1 (centres unmarked),-53
12,COc1ccc(C(=O)OCC(=O)Nc2c(C)cccc2C)cc1,17.4
13,O=C(/C=C/c1cccc(F)c1)Nc1cc(S(=O)(=O)N2CCOCC2)ccc1N1CCCC1,-57.7
14,CCOC(=O)c1c(CCl)nc2ccccc2c1-c1ccccc1,5.72
15,Cc1cc(C)c2nc(C(F)(F)F)c(C#N)c(N)c2c1,17.4
16,COc1ccc(NC(=S)N(Cc2cccnc2)Cc2ccco2)cc1,-24.5
17,Cc1ccc(S(=O)(=O)N2CCN(C(=O)c3ccc([N+](=O)[O-])cc3)C2)cc1,-60
18,COc1ccc(N2C(=O)CC(N3CCCCC3)C2=O)cc1 (centres unmarked),18.6
19,CC1CCCCN1C(=O)c1c([N+](=O)[O-])cnn1C (centres unmarked),18.7
20,CCOc1cc2[nH]c(=O)n(CCCC(=O)NCc3ccco3)c(=O)c2cc1OCC,5.83
